Assay [1] in a line: qHTS assay to identify small molecule agonists of the estrogen receptor alpha (ER-alpha) signaling pathway in the presence of an antagonist - cell viability counter screen (AID 1259386).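 Note: cells exposed to compounds for 22 h at 37 °C before the viability read; nearly all actives have a fitted effect of over 30% in size.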 Note: potency is the fitted concentration of half-maximal effect. In outline:
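Cell viability in VM7Luc4E2 cells (endogenous full-length ER-alpha) measured by CellTiter-Fluor fluorescence in the same wells as the luciferase screen. Cells pre-cultured 5 days in charcoal-stripped serum, then treated 22 h with compounds at 15 concentrations plus 10.0nM ICI-182,780.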
(In general: qHTS replaces the single test concentration by a dilution series.)

In assay [2] the target is Progesterone receptor (Homo sapiens) (UniProt P06401). In words: qHTS assay to identify small molecule agonists of the progesterone receptor (PR) signaling pathway (AID 1346784; calls by dose curve; note: nearly all actives have a fitted effect of over 30% in size). In outline: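 Reporter assay, GripTite PR-UAS-bla HEK 293T cells: 16 hr exposure to DMSO-dissolved compounds at 37C, 5% CO2, in steroid-depleted (2% charcoal-stripped FBS) medium; beta-lactamase measured by FRET fluorescence.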

For assay [3] the target is unchanged. Kind of assay: qHTS assay to identify small molecule antagonists of the progesterone receptor (PR) signaling pathway (AID 1346795; active = well fitted inhibition curve with a large enough effect in the signal ratio in the repeat runs, not every such curve was filed as active; the % refers to the signal ratio; note: potency is the fitted concentration of half-maximal effect). The procedure, abridged:
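Stimulus R5020 at 1 nM final; cells HEK293T PR-UAS-bla; medium with 2% charcoal-stripped FBS; compound exposure 16 hr at 37C, 5% CO2; detection by FRET beta-lactamase substrate, 2 hr, room temperature.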

Assay [4] in a line: qHTS assay to identify small molecule antagonists of the progesterone receptor (PR) signaling pathway - cell viability counter screen (AID 1346798). Note: series mostly up to about 92 µM; nearly all actives have a fitted effect of over 50% in size. In outline: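 In the same plates used for the beta-lactamase readout, cell viability of compound- and R5020-treated PR-UAS-bla HEK293T cells (16 hr, 37C) was assessed by CellTiter-Glo luminescence.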
Assay [5] is described as follows: qHTS assay to identify small molecule agonists of the progesterone receptor (PR) signaling pathway - cell viability counter screen (AID 1346799; calls by dose curve; note: nearly all actives have a fitted effect of over 45% in size). In outline: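 Multiplexed viability read: CellTiter-Glo luminescence, 30 min RT, following LiveBLAzer FRET measurement on PR-UAS-bla HEK293T cells exposed to compounds 16 hr.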
Assay [6] can be described thus: qHTS assay to identify small molecule antagonists of the TGF-beta/Smad signaling pathway - cell viability counter screen (AID 1346824). Note: nearly all actives have a fitted effect of over 50% in size. In outline: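 Cytotoxicity counter-screen run in the same wells as the beta-lactamase Smad reporter read: CellTiter-Glo luminescence after 30 min at room temperature. HEK 293T SBE-bla cells had 5 hr compound exposure at 37 C with TGF-beta1 (0.25 ng/mL stock).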

A short description of assay [7]: qHTS assay to identify small molecule agonists of the TGF-beta/Smad signaling pathway - cell viability counter screen (AID 1346829). Note: top concentration of the series differs between compounds; nearly all actives have a fitted effect of over 45% in size. In outline: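 Compound-treated SBE-bla HEK 293T cells (5 hr, 37 C) were assessed for viability with CellTiter-Glo in parallel with the reporter read.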
Assay [8] in a line: qHTS assay to identify small molecule agonists of the TGF-beta/Smad signaling pathway (AID 1346859; active = well fitted activation curve with a large enough effect in the signal ratio in the repeat runs, not every such curve was filed as active; the % refers to the signal ratio; note: series mostly up to about 77 µM). The procedure, abridged:
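Screening used HEK 293T SBE-bla cells at 4,000/well. Test agents: 5 hr, 37 C. Detection: FRET substrate, 2 hr RT, then excitation 405 nm with emissions at 460 and 530 nm.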

The target of assay [9] is Thyrotropin-releasing hormone receptor (Homo sapiens) (UniProt P34981). In words: qHTS assay to identify small molecule antagonists of the thyrotropin-releasing hormone receptor (TRHR) signaling pathway (AID 1346877; active = well fitted inhibition curve with a large enough effect in the repeat runs, not every such curve was filed as active; note: series mostly up to about 51 µM). The procedure, abridged:
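TRHR-expressing HEK293 cells loaded with calcium dye for 2 h at 37 C; compounds pre-incubated 5 min at room temperature before TRH challenge at 1 nM final. Intracellular calcium fluorescence read kinetically for 3 min; 15 concentrations in triplicate.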

The target is the same in assay [10]. Kind of assay: qHTS assay to identify small molecule agonists of the thyrotropin-releasing hormone receptor (TRHR) signaling pathway (AID 1346891; calls by dose curve; note: series mostly up to about 58 µM). The procedure, abridged: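 Readout was intracellular calcium fluorescence in TRHR-Hek293 cells. Cells were incubated 18 h, dye-loaded 2 h at 37 °C, and treated with compound in agonist mode.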
Assay [11] is described as follows: Human pregnane X receptor (PXR) small molecule agonists, qHTS cell viability counter screen (AID 1346977). Note: nearly all actives have a fitted effect of over 50% in size. Note: potency is the fitted concentration of half-maximal effect. In outline:
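In each well, the PXR reporter HepG2 line was checked for viability: CellTiter-Fluor reagent added 23hr post-dosing, fluorescence read after 1hr incubation at 37C.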

A short description of assay [12]: Caspase-3/7 induction in HepG2 cells by small molecules, qHTS assay (AID 1346978). Note: nearly all actives have a fitted effect of over 15% in size. In outline: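 Caspase-3/7 induction was measured by Caspase-Glo 3/7 luminescence (30 min, room temperature) after a 17 hr compound exposure of wild-type HepG2 cells seeded at 2,000 per well and pre-incubated 5 hr.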
A short description of assay [13]: Caspase-3/7 induction in CHO-K1 cells by small molecules, qHTS cell viability counter screen (AID 1346979). Note: nearly all actives have a fitted effect of over 35% in size. Note: potency is the fitted concentration of half-maximal effect. The procedure, abridged:
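Following a 5hr settling period, CHO-K1 cells at 1,500 per well received DMSO-dissolved compounds. Cell viability was quantified 16hr later by CellTiter-Fluor fluorescence, measured after 1hr with reagent at 37C.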

Assay [14] in a line: Caspase-3/7 induction in CHO-K1 cells by small molecules, qHTS assay (AID 1346980). Note: nearly all actives have a fitted effect of over 15% in size. In outline: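 Luminescent Caspase-Glo 3/7 read (30min, room temperature) quantified apoptosis induction. Cells were wild-type CHO-K1, treated with compound for 17hr at 37 C and 5% CO2.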
Assay [15] in a line: Caspase-3/7 induction in HepG2 cells by small molecules, qHTS cell viability counter screen (AID 1346981). Note: nearly all actives have a fitted effect of over 30% in size. Note: potency is the fitted concentration of half-maximal effect. The procedure, abridged:
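Wild-type HepG2 cells, 2,000/well, settled 5 hr at 37 C, 5% CO2 before compound addition. Viability read by CellTiter-Fluor fluorescence, reagent added after 16 hr compound exposure, then 1 hr at 37C, in the same wells as the caspase read.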

Assay [16] has as its target Nuclear receptor subfamily 1 group I member 2 (Homo sapiens) (UniProt O75469). In words: Human pregnane X receptor (PXR) small molecule agonists, qHTS assay (AID 1346982). Note: nearly all actives have a fitted effect of over 35% in size. Note: potency is the fitted concentration of half-maximal effect. The procedure, abridged:
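PXR-Luc HepG2 reporter cells (CYP3A4-driven luciferase) in 5% charcoal-stripped FBS medium, plated 5 h before compound addition, then treated 24 h at 37C. Luciferase read by ONE-Glo luminescence after 30 min at room temperature.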

The target in assay [17] is Cytochrome P450 2D6 (Homo sapiens) (UniProt P10635). In words: Cytochrome P450 Family 2 Subfamily D Member 6 (CYP2D6) small molecule antagonists: luciferase reporter qHTS assay (AID 1671196). Note: nearly all actives have a fitted effect of over 50% in size. Note: potency is the fitted concentration of half-maximal effect. In outline: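 Cell-free P450-Glo system: CYP2D6 with proluciferin substrate was pre-incubated with compound for 10 min, then reacted with NADPH regeneration for 1 h at room temperature. Luciferin product was detected after 20 min, and data were reported as relative luminescence units.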
For orientation: A reporter such as luciferase makes a cellular process visible.

For assay [18], the target named is Nuclear receptor subfamily 1 group I member 2 (Rattus norvegicus) (UniProt Q9R1A7). Kind of assay: Rat pregnane X receptor (rPXR) activation by small molecules, qHTS assay (AID 1346983). Note: nearly all actives have a fitted effect of over 20% in size. The note with it: rPXR luciferase reporter cells, One-Glo luminescence, 24 h; max activation: stronger effect = higher value. In outline: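 Luminescent readout (One-Glo luciferase, 30 min room temperature) followed 24 hr compound treatment at 37 C of rPXR cells plated 2,000 per well and preincubated 5hr; qHTS format with compounds delivered in DMSO.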

The target of assay [19] is Nuclear receptor subfamily 1 group I member 2 (Homo sapiens) (UniProt O75469). Kind of assay: CYP3A4 induction through human pregnane X receptor (PXR) by small molecules, qHTS assay (AID 1346984). Note: nearly all actives have a fitted effect of over 40% in size. In outline: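 DPX-2 HepG2 cells carrying a PXR response element and CYP3A4-promoter luciferase construct, treated with compounds 24 hr at 37C. Then P450-Glo CYP3A4 Luciferin-IPA substrate (3uM final) for 3 hr at 37C, One-Glo added, luminescence read.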

Assay [20] shares this target. Kind of assay: Human pregnane X receptor (PXR) activation by small molecules, qHTS assay (AID 1346985). Note: nearly all actives have a fitted effect of over 40% in size. Note: potency is the fitted concentration of half-maximal effect. In outline:
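DPX-2 cells (HepG2 co-transfected with a PXR response element and a CYP3A4-promoter luciferase construct) were seeded at 2,000 per well, rested 5 hr at 37C, then exposed to DMSO-dissolved compounds for 24 hr. Activation was read as luciferase luminescence.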

Structures are written as SMILES. Where “and” joins values, the source holds several entries; their conditions need not be identical. Identical values can stand only once. Inconclusive results are not listed. Some structures have more than one record in an assay (separate samples or runs), and their calls can disagree. Calls of active or inactive are those of the source. Unless noted, calls come from the whole dose curve; as a rule, active = well fitted curve in the direction sought with a large enough effect in the repeat runs; inconclusive = weak or mixed curves; inactive = no such curve, though single readings can be large; an effect the other way counts as inactive or inconclusive.
% is set by controls: 0 for no effect and ±100 for the full control effect.

Cytochrome P450 2D6 (Homo sapiens), sequence (P10635 whole entry, looked up): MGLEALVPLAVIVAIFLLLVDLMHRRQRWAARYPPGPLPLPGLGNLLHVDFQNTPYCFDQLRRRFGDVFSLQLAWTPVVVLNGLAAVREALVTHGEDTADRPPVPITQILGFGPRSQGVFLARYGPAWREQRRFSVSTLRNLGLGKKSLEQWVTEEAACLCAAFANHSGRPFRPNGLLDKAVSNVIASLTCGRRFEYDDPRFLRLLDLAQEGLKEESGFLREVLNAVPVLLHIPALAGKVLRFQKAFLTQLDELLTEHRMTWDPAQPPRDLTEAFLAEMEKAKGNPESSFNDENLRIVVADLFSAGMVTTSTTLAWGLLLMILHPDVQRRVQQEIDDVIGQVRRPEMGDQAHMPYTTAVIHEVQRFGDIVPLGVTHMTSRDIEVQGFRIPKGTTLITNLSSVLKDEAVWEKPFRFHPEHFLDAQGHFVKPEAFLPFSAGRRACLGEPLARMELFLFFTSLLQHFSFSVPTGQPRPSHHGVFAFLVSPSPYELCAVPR
Progesterone receptor (Homo sapiens), sequence (P06401 whole entry, looked up): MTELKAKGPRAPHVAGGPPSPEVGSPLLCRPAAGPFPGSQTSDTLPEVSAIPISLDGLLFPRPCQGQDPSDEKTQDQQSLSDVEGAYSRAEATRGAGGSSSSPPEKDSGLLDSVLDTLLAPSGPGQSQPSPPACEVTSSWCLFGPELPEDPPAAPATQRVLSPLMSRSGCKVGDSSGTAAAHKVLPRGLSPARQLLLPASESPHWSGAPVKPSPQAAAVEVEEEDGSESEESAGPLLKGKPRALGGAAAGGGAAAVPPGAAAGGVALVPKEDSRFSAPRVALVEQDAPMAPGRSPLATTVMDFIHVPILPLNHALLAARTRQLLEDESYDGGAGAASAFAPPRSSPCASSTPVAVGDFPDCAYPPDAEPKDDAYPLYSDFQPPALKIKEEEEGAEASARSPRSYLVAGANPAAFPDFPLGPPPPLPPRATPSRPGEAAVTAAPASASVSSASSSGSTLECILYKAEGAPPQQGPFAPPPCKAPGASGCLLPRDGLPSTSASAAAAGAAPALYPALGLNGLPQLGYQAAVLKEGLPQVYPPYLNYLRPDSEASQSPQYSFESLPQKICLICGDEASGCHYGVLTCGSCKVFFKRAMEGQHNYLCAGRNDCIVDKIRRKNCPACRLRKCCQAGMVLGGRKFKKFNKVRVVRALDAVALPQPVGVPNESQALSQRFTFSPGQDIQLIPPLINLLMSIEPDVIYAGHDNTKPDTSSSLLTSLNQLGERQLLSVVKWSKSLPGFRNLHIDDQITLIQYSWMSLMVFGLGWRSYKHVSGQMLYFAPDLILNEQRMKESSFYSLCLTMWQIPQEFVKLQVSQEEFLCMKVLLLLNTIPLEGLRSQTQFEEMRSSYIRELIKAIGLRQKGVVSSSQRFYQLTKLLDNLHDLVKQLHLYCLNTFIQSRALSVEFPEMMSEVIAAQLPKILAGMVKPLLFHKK
Thyrotropin-releasing hormone receptor (Homo sapiens), sequence (P34981 whole entry, looked up): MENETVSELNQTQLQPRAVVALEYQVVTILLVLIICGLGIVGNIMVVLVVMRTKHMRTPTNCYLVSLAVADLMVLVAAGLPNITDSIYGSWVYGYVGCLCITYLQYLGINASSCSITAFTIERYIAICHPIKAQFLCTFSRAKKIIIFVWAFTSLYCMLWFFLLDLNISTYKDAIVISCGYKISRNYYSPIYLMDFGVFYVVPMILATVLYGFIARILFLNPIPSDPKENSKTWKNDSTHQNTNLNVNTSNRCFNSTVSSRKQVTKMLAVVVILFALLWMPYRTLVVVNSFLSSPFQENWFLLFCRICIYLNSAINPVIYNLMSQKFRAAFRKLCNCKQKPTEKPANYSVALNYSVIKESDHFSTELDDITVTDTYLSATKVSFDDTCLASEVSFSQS
Nuclear receptor subfamily 1 group I member 2 (Homo sapiens), sequence (O75469 whole entry, looked up): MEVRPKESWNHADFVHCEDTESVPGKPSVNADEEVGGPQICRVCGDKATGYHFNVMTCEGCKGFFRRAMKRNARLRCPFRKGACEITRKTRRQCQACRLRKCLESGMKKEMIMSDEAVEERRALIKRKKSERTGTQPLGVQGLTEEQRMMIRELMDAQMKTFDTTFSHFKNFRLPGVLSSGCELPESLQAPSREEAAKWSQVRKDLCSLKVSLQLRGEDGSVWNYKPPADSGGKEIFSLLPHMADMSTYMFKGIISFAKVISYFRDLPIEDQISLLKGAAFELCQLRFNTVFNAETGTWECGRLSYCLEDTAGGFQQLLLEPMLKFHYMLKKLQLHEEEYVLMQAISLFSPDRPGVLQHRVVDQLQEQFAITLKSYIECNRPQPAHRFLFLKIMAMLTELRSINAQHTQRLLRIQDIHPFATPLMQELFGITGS
Nuclear receptor subfamily 1 group I member 2 (Rattus norvegicus), sequence (Q9R1A7 whole entry, looked up): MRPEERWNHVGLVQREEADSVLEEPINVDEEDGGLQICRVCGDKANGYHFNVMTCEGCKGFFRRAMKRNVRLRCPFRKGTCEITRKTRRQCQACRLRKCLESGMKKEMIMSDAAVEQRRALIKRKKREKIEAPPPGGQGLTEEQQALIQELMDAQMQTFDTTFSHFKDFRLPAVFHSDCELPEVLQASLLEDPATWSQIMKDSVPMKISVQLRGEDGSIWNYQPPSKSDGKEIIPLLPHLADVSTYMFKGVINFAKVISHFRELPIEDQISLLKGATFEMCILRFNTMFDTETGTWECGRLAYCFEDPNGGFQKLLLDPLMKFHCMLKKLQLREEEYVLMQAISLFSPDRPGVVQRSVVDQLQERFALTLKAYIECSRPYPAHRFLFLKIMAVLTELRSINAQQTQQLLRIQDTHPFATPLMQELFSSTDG

For `CC1=C(/C=C/C(C)=C/C=C/C(C)=C/C(=O)O)C(C)(C)CCC1`, the Potency result in [1], in assay [2], in assay [3], in [4], in assay [5] and in assay [6] was “inactive” each time. Moreover, the Potency entry in assay [7], in assay [10], in assay [11], in assay [12], in [15] and in [17] was “inactive” in each case. Further, the call in assay [8], in [9] and in assay [14] was inactive. The Potency in assay [13] was 68.5 µM (active) and inactive; in [16], 54.5 µM (active) and 61.1 µM (active) and 33.5 µM (active).
Take `CO[C@H]1C=CO[C@@]2(C)Oc3c(C)c(O)c4c(O)c(c(/C=N/N5CCN(C)CC5)c(O)c4c3C2=O)NC(=O)/C(C)=C\C=C[C@H](C)[C@H](O)[C@@H](C)[C@@H](O)[C@@H](C)[C@H](OC(C)=O)[C@@H]1C`: the Potency in [1] was 27.4 µM (active) and 31 µM (active) and 23.7 µM (active); in assay [11], 35.5 µM (active) and 19.6 µM (active) and 23.7 µM (active); in assay [13], 30.8 µM (active) and 34.8 µM (active) and 26.6 µM (active); in assay [15] it was 27.4 µM (active) and 34.8 µM (active) and 23.7 µM (active). Besides, the Potency entry in assay [2], in assay [3], in assay [4], in [5], in assay [6] and in assay [7] was “inactive” each time. Further, the Potency entry in assay [10], in assay [12] and in assay [17] was “inactive” in each case. In addition, the call in assay [8], in assay [9] and in assay [14] was inactive. Also, the max activation in assay [18] was -4.8% (inactive).
On to `Cc1ccc(O)c(-n2nc3ccccc3n2)c1`, for which the Potency entry in [1], in assay [2], in assay [4], in [5], in assay [6] and in [7] was “inactive” throughout. For the same compound, the Potency entry in assay [11], in assay [12], in assay [13], in assay [15] and in assay [19] was “inactive” throughout. Further, the Potency is 48.6 µM (active) in [3]; 27.1 µM (active) and 27.3 µM (active) and 23.7 µM (active) in assay [16]; 14.1 µM (active) in assay [20]; 31.5 µM (active) and 35.6 µM (active) and 30.9 µM (active) in assay [17]. Besides, the call in [8] and in assay [14] was inactive. In addition, the max activation in assay [18] is -1.88% (inactive).
As for `O=C(OCc1ccccc1)c1ccccc1`, the Potency result in assay [1], in assay [2], in assay [3], in assay [4], in assay [5] and in assay [6] was “inactive” throughout. The Potency entry in assay [7], in [11], in assay [12], in assay [13], in assay [15] and in assay [16] was “inactive” throughout. The Potency result in [19], in [20] and in assay [17] was “inactive” each time. Further, the compound was classed as inactive in assay [8] and in [14]. The max activation in [18] is 0.688% (inactive).
As to `COCCOCCOC`, the Potency entry in [1], in assay [2], in assay [3], in assay [4], in assay [5] and in [6] was “inactive” each time. Further, the Potency entry in [7], in assay [10], in assay [11], in [12], in assay [13] and in assay [15] was “inactive” in each case. Also, the Potency entry in assay [17] was “inactive”. For the same compound, the compound was classed as inactive in [8] and in assay [14]. In [16], the Potency was 61.3 µM (active) and inactive.
On to `O=C(O)CN(CC(=O)O)CC(=O)O`, for which the Potency entry in assay [1], in assay [2], in [3], in assay [4], in [5] and in assay [6] was “inactive” in each case. Also, the Potency entry in assay [7], in assay [10], in [11], in assay [13], in assay [15] and in assay [16] was “inactive” throughout. The Potency entry in assay [17] is “inactive”. The compound was called inactive in assay [8] and in assay [14].
On to `C=C(C)C(N)=O`, for which the Potency result in assay [1], in assay [2], in [3], in assay [4], in assay [5] and in assay [6] was “inactive” each time. For the same compound, the Potency entry in assay [7], in assay [10], in [11], in [12], in assay [13] and in assay [15] was “inactive” throughout. The Potency result in [16] and in assay [17] was “inactive” each time. Also, the compound was classed as inactive in assay [8] and in assay [14].

The record behind these values is PubChem BioAssay (Tox21).
